Records with an inconclusive call do not appear. Active and inactive are the calls of the source. Calls follow the shape of the dose curve; as a rule, active = well fitted curve in the direction sought with a large enough effect; inconclusive = small, poorly fitted or top-dose-only effect, or another doubt; inactive = no such curve, though single readings can be large; an effect the other way counts as inactive or inconclusive.
Key:
[1] = MultiTox-Fluor Cytotoxicity Assay - LYMP1-001 - Dead Cells (AID 946)
In short: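 AC50 from Hill fit of concentration-response; data normalized to DMSO (basal) and 15 uM tetraoctylammonium bromide (100%). LYMP1-001 lymphoblastoid cells, 2500/well, 16 hr compound at 37 C; dead-cell protease fluorescence, Ex/Em 485/520.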

[2] = MultiTox-Fluor Cytotoxicity Assay - LYMP1-001 - Live Cells (AID 947)
[3] = Cell Viability - LYMP1-002 - Assay at 16 hr (AID 948)
In short: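 Human lymphoblastoid cells (LYMP1-002), 2500/well, were preincubated 5 hr at 37 C, then exposed to compounds for 16 hr at 37 C in complete medium. Cellular ATP was read by CellTiter-Glo luminescence after 30 min at room temperature; AC50 from Hill fits.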

[4] = MultiTox-Fluor Cytotoxicity Assay - LYMP1-002 - Live Cells (AID 955)
In short: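 Cytotoxicity in the human lymphoblastoid line LYMP1-002 is measured as loss of live-cell protease activity after 16 h treatment in complete culture medium. AC50 is derived from Hill-equation fits of qHTS concentration-response data.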

[5] = MultiTox-Fluor Cytotoxicity Assay - LYMP1-002 - Dead Cells (AID 960); also: nearly all actives have a fitted effect of over 60% in size
In short: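 Acute cytotoxicity in a human lymphoblastoid line is scored as rising dead-cell protease signal after 16 hr exposure at 37 C, measured fluorometrically (485/520).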

[6] = MultiTox-Fluor Cytotoxicity Assay - LYMP1-003 - Dead Cells (AID 961); also: nearly all actives have a fitted effect of over 70% in size
In short: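 Human lymphoblastoid LYMP1-003 cells (2500/well) were treated with compounds for 16 hr at 37 C in complete medium. Dead-cell protease release was read by bis-AAF-R110 fluorescence (Ex/Em 485/520). AC50 came from Hill fits, normalized to DMSO and 15 uM tetraoctylammonium bromide.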

[7] = MultiTox-Fluor Cytotoxicity Assay - LYMP1-003 - Live Cells (AID 962);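 also: cytotoxic hits lower the live-cell protease signal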
In short: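 Cells plated at 2500 per well and incubated 5 hr; compounds added and incubated 16 hr at 37 C; MultiTox-Fluor reagent added for 60 min at room temperature; fluorescence of liberated AFC measured at 405/510 nm.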

[8] = Cell Viability - LYMP1-003 - Assay at 24 hr (AID 963)
In short: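 Acute toxicity in LYMP1-003 lymphoblastoid cells: 24 hr compound treatment at 37 C, ATP measured with CellTiter-Glo after 30 min at room temperature. AC50 derived by fitting the Hill equation to qHTS titrations.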

[9] = Cell Viability - LYMP1-003 - Assay at 40 hr (AID 964); also: series mostly up to about 92 µM; nearly all actives have a fitted effect of over 60% in size
In short: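 This qHTS cytotoxicity screen treats human lymphoblastoid cells (LYMP1-003) with compounds for 40 hr and quantifies cellular ATP via luciferase luminescence.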

[10] = Cell Viability - LYMP2-003 (AID 965);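 also: cells exposed to compounds for 24 h before reading; nearly all actives have a fitted effect of over 50% in size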
In short: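 Human lymphoblastoid cells (2500/well) were pre-incubated 5 hr at 37 C, then exposed to compounds over a concentration range for 24 hr at 37 C. Intracellular ATP was read by CellTiter-Glo luminescence; AC50 came from Hill-equation fits.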

[11] = Cell Viability - LYMP2-004 (AID 966); also: nearly all actives have a fitted effect of over 65% in size
In short: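 Acute toxicity is scored as a concentration-dependent drop in intracellular ATP, quantified by luciferase luminescence, in human lymphoblastoid cells exposed to compound for 24 hr. AC50 derives from Hill-equation modelling.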

[12] = Cell Viability - LYMP2-005 (AID 967); also: series mostly up to about 92 µM
In short: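 CellTiter-Glo luminescence (cellular ATP) read-out; LYMP2-005 lymphoblastoid cells, 2500/well, 5 h pre-incubation, then 24 h compound exposure at 37 C in complete medium. Tetraoctylammonium bromide positive control; AC50 by standard Hill fit.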

[13] = Cell Viability - LYMP2-009 (AID 968); also: series mostly up to about 92 µM; nearly all actives have a fitted effect of over 55% in size
[14] = Cell Viability - LYMP2-011 (AID 969); also: nearly all actives have a fitted effect of over 60% in size
In short: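 Acute toxicity is scored as a concentration-dependent drop in intracellular ATP of a human lymphoblastoid line after 24 hr treatment. Values are AC50s modeled with the Hill equation.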

[15] = Cell Viability - LYMP2-013 (AID 970); also: series mostly up to about 92 µM; nearly all actives have a fitted effect of over 55% in size
In short: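 Acute toxicity was measured in human lymphoblastoid cells (2500/well) exposed to compound titrations for 24 hr, with ATP luminescence (CellTiter-Glo) as read-out and AC50 fitted by Hill equation.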

[16] = Cell Viability - LYMP2-015 (AID 971); also: nearly all actives have a fitted effect of over 55% in size
In short: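 Acute toxicity was scored as a concentration-dependent drop in intracellular ATP in lymphoblastoid cells after 24 hr compound exposure in complete medium. Detection used CellTiter-Glo luciferase luminescence.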

[17] = Cell Viability - LYMP2-017 (AID 972); also: series mostly up to about 92 µM; nearly all actives have a fitted effect of over 55% in size
In short: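 Steps: plate 2500 lymphoblastoid cells per well; incubate 5 hr at 37 C; add compound across a concentration series and incubate 24 hr at 37 C; add CellTiter-Glo and read luminescence after 30 min at room temperature; fit Hill curves for AC50.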

[18] = Cell Viability - LYMP2-019 (AID 973); also: nearly all actives have a fitted effect of over 55% in size
In short: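 Cells plated at 2500/well and allowed 5 hr at 37 C before compound addition. After 24 hr incubation, CellTiter-Glo reagent was added, plates sat 30 min at room temperature, and luminescence was recorded.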

[19] = Cell Viability - LYMP2-021 (AID 974)
In short: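 Concentration-response cytotoxicity in a human lymphoblastoid line: 24 hr treatment at 37 C in complete culture medium, tetraoctylammonium bromide as positive control, luminescent ATP quantitation as viability measure.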

[20] = Cell Viability - LYMP2-023 (AID 975)
In short: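 Concentration-dependent drop in intracellular ATP measures acute cytotoxicity in a human lymphoblastoid line treated for 24 hours in complete culture medium. AC50 values are taken from Hill-equation fits of qHTS data.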

Measured: outcome

CC(C)(c1cc(Br)c(O)c(Br)c1)c1cc(Br)c(O)c(Br)c1
inactive: [1] | [2] | [3] | [4] | [5] | [6] | [7] | [8] | [9] | [10] | [11] | [12] | [13] | [14] | [15] | [16] | [17] | [18] | [19] | [20]

— PubChem BioAssay (NCATS)
